Results on 36 compounds are retold here after PubChem BioAssay (NCI).

The structures appear in SMILES notation. “And” between values parts separate entries of the source, which are not always exact repeats. Identical values can stand only once. This is part of a sample that, as a whole, favours compounds with a hit. Of some 83,000 tested, about 20% had one in any assay.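 Cell lines were cultured in 96-well plates, exposed to a single compound concentration, and assessed for percent growth 48 hours later.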 The source made the active and inactive calls. How the source made its calls: active means growth percent below 10; inactive means the rest. Where a SMILES comes first, the peptide text is derived from it.

One experiment deals with T-47D breast. The experiment can be described thus: NCI-60 one-dose screen, 48 h (100 = growth as untreated, 0 = no growth, -100 = all killed). The following applies: 10 µM unless noted.
`NC(Cc1c[nH]c2ccccc12)C(=O)O` (stereo not given): the growth was 110% (inactive).

`CC(=O)Nc1ccc(S(N)(=O)=O)cc1`: the growth was 87.7% (inactive) and 100% (inactive).

Turning to `COc1ccc(Nc2ccc3ccccc3c2)cc1`, the growth was 65.6% (inactive).

As for `Cc1cc(-c2ccc(N=Nc3ccc4c(S(=O)(=O)O)cc(S(=O)(=O)O)c(N)c4c3O)c(C)c2)ccc1N=Nc1ccc2c(S(=O)(=O)O)cc(S(=O)(=O)O)c(N)c2c1O`, the growth is 93.1% (inactive).

As for `CCCCCCCCCCCCCCCc1ccc(N)c(OC2OC(CO)C(O)C(O)C2O)c1` (stereo not given), the growth is 104% (inactive).

As to `CCOC(=O)c1c(C)cc(=O)oc1C`, the growth is 102% (inactive).

Consider `Cc1cc2ccccc2cn1`, for which the growth is 104% (inactive) and 107% (inactive).

Take `CN(C)c1ccc(/C=C\C(=O)c2ccccc2)cc1`: the growth is 85.2% (inactive) and 89.3% (inactive).

For `O=[N+]([O-])c1cccc(SSc2cccc([N+](=O)[O-])c2)c1`, the growth was 76.9% (inactive).

In the case of `O=C(O)/C=C\C(=O)Nc1cccc2ccccc12`, the growth is 120% (inactive) and 107% (inactive).

Turning to `CCc1cc(C)cc(O)c1`, the growth is 102% (inactive).

For `ClCCOCCOc1ccc(C2CCCCC2)cc1`, the growth is 96.7% (inactive).

With `CN(C)CC1CCCCCC(CN(C)C)C1=O` (stereo not given), the growth is 22.2% (inactive).

For the compound `NN1CCOC(c2ccccc2)C1` (stereo not given), the growth is 109% (inactive).

As to `NC(Cc1ccccc1)C(=O)NC(Cc1ccccc1)C(=O)O` (stereo not drawn) (H-Phe-Phe-OH; configuration not given here), the growth is 89.3% (inactive) and 91.7% (inactive).

As to `c1ccc(CNCCNCc2ccccc2)cc1`, the growth was 103% (inactive).

Consider `CC1=C/C(O)CC(=O)Cc2nc(co2)C(=O)N2CCC=C2C(=O)OC(C(C)C)C(C)/C=C\C(=O)NC/C=C\1` (stereo not given), for which the growth is 89.4% (inactive).

Consider `O=C1CSC2=NCCN12`, for which the growth was 111% (inactive).

As to `Cn1cnc([N+](=O)[O-])c1Sc1ncn[nH]1`, the growth is 94.2% (inactive).

`Nc1ncnc2c1ncn2C1OC(COP(=O)(O)O)C(O)C1O` (stereo not given): the growth was 123% (inactive).

Turning to `NC1CCC(C(=O)O)CC1` (stereo not given), the growth is 90.5% (inactive) and 95.8% (inactive).

For `CC[C@H](CC[C@@H](C)[C@H]1CC[C@H]2[C@@H]3CC=C4C[C@@H](O)CC[C@]4(C)[C@H]3CC[C@]12C)C(C)C`, the growth was 97.2% (inactive) and 105% (inactive).

In the case of `c1ccc2c(c1)OC1OC2Oc2ccccc21`, the growth is 100% (inactive).

`CCCCOc1ccc(Nc2cc(Cl)ccc2C(=O)O)cn1`: the growth was 92.6% (inactive) and 92.3% (inactive).

Take `CC(C)(O)C(=O)O`: the growth was 100% (inactive).

For the compound `CC(=O)OCC1OC(OC(C)=O)C(OC(C)=O)C(OC(C)=O)C1OC(C)=O` (stereo not given), the growth is 97.7% (inactive) and 101% (inactive).

`CCN(CCNS(C)(=O)=O)c1ccc(N)c(C)c1`: the growth was 1.47% (active) and 56.8% (inactive).

For the compound `OC1COC(OCc2ccccc2)C(O)C1O` (stereo not given), the growth was 89% (inactive).

As for `NC(=O)NCCCC(N)C(=O)O` (stereo not given), the growth was 88.4% (inactive).

On to `CC(C)C(C)(C)c1ccc(O)cc1`, for which the growth is 101% (inactive).

For `Cl`, the growth was 101% (inactive).

Take `N#CC(C#N)N=Nc1cc(Cl)ccc1Cl`: the growth was 96.7% (inactive).

The test system of another experiment is BT-549 breast. The experiment is described as above. The following applies: 10 µM unless noted.
For the compound `NC(Cc1c[nH]c2ccccc12)C(=O)O` (stereo not given), the growth was 113% (inactive) and 102% (inactive).

Regarding `CC(=O)Nc1ccc(S(N)(=O)=O)cc1`, the growth was 104% (inactive).

Turning to `COc1ccc(Nc2ccc3ccccc3c2)cc1`, the growth is 94.7% (inactive).

Take `Cc1cc(-c2ccc(N=Nc3ccc4c(S(=O)(=O)O)cc(S(=O)(=O)O)c(N)c4c3O)c(C)c2)ccc1N=Nc1ccc2c(S(=O)(=O)O)cc(S(=O)(=O)O)c(N)c2c1O`: the growth was 86.1% (inactive).

In the case of `CCCCCCCCCCCCCCCc1ccc(N)c(OC2OC(CO)C(O)C(O)C2O)c1` (stereo not given), the growth is 54.8% (inactive).

In the case of `CCOC(=O)c1c(C)cc(=O)oc1C`, the growth was 97.3% (inactive).

For `Cc1cc2ccccc2cn1`, the growth was 106% (inactive) and 105% (inactive).

`O=C(CO)C(O)C(O)C(O)C(O)CO` (stereo not given): the growth was 111% (inactive) and 117% (inactive).

Take `Fc1ccc([I+]c2ccc(F)cc2)cc1`: the growth was 67% (inactive).

With `CN(C)c1ccc(/C=C\C(=O)c2ccccc2)cc1`, the growth was 76.5% (inactive) and 77.6% (inactive) and 73.7% (inactive).

As for `O=[N+]([O-])c1cccc(SSc2cccc([N+](=O)[O-])c2)c1`, the growth was 101% (inactive).

As for `O=C(O)/C=C\C(=O)Nc1cccc2ccccc12`, the growth was 84.4% (inactive) and 91.7% (inactive).

Take `Brc1ccc(SSc2ccc(Br)cc2)cc1`: the growth was 29.4% (inactive).

Take `ClCCOCCOc1ccc(C2CCCCC2)cc1`: the growth is 95% (inactive).

With `CN(C)CC1CCCCCC(CN(C)C)C1=O` (stereo not given), the growth is 95% (inactive).

As for `NN1CCOC(c2ccccc2)C1` (stereo not given), the growth was 102% (inactive).

As for `NC(Cc1ccccc1)C(=O)NC(Cc1ccccc1)C(=O)O` (stereo not drawn) (H-Phe-Phe-OH; configuration not given here), the growth is 108% (inactive) and 106% (inactive).

As for `c1ccc(CNCCNCc2ccccc2)cc1`, the growth is 107% (inactive).

Take `O=C1CSC2=NCCN12`: the growth is 131% (inactive).

On to `Cn1cnc([N+](=O)[O-])c1Sc1ncn[nH]1`, for which the growth was 101% (inactive).

With `Nc1ncnc2c1ncn2C1OC(COP(=O)(O)O)C(O)C1O` (stereo not given), the growth was 113% (inactive).

With `CC[C@H](CC[C@@H](C)[C@H]1CC[C@H]2[C@@H]3CC=C4C[C@@H](O)CC[C@]4(C)[C@H]3CC[C@]12C)C(C)C`, the growth is 100% (inactive).

As for `c1ccc2c(c1)OC1OC2Oc2ccccc21`, the growth was 93.2% (inactive).

On to `CCCCOc1ccc(Nc2cc(Cl)ccc2C(=O)O)cn1`, for which the growth was 101% (inactive) and 100% (inactive).

As to `CC(C)(O)C(=O)O`, the growth is 103% (inactive).

Consider `c1ccc(-c2nc3ccccc3s2)cc1`, for which the growth is 96.8% (inactive).

For the compound `CC(=O)OCC1OC(OC(C)=O)C(OC(C)=O)C(OC(C)=O)C1OC(C)=O` (stereo not given), the growth was 96.3% (inactive) and 103% (inactive).

Turning to `CCN(CCNS(C)(=O)=O)c1ccc(N)c(C)c1`, the growth was 73.8% (inactive) and 102% (inactive).

In the case of `OC1COC(OCc2ccccc2)C(O)C1O` (stereo not given), the growth was 105% (inactive).

For `NC(=O)NCCCC(N)C(=O)O` (stereo not given), the growth was 95.7% (inactive).

With `CC(C)C(C)(C)c1ccc(O)cc1`, the growth is 110% (inactive).

On to `Cl`, for which the growth was 112% (inactive).

`N#CC(C#N)N=Nc1cc(Cl)ccc1Cl`: the growth is 101% (inactive).
